# CYP2C19 activ: activators of human cytochrome P450 2C19; P33261; recombinant CYP2C19, luciferin-H EGE luminescence; stronger effect = higher value; 0 = fully inhibited enzyme, 1 = untreated enzyme; activation factor at 5 µM; 96,000 tested, under 10 active; AID 1025;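 active = activation factor of at least 2 at 5 µM in the primary screen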;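 note: 0 = wells with 2.5 mM tranylcypromine and 1 = vehicle-only wells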
# Target sequence (P33261 whole entry, looked up): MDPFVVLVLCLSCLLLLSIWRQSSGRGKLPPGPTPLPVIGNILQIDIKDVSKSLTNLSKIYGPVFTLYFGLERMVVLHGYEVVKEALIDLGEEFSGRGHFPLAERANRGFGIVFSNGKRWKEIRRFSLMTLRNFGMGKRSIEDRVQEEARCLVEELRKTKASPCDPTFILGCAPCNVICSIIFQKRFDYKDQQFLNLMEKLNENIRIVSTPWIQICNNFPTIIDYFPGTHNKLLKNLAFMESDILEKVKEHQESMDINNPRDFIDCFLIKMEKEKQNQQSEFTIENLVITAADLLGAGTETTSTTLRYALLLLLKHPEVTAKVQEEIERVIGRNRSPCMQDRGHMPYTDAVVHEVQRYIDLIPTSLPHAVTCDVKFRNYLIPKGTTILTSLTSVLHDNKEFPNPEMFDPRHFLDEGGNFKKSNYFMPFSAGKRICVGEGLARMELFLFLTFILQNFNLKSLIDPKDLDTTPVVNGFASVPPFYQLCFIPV
# CYP2C9 inhib: inhibitors of human CYP2C9 | P11712 | CYP2C9 Supersomes, luciferin-H conversion, luminescence | inhibition, % at 5 µM | hit rate 20% among 96,000;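 active = blocking of liver enzyme CYP2C9 beyond about 50% at 5 µM, limit read from the data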
# CYP2C9 act: activators of human CYP2C9; P11712; recombinant CYP2C9, luciferin-H conversion, luminescence; stronger effect = higher value; factor 1 = untreated enzyme, 0 = blocked; activation factor at 5 µM; hit rate 1.4% among 96,000;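 active = activation factor of 2 or more for CYP2C9 at a 5 µM dose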;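 note: 0 = sulfaphenazole-blocked wells and 1 = vehicle-only wells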
# Measles CPE: protection of cells from measles virus. hit rate 1.5% among 140,000. Measles virus-infected cells, CPE protection, absorbance. protection (pct of control), % at 4 µM. AID 841; in the data active = protection mostly above about 24%, no sharp cut-off; inactive = mostly below about 26%
# CYP2C19 inhib: inhibitors of human CYP2C19; hit rate 21% among 96,000; inhibition, % at 5 µM; CYP2C19 Supersomes, luciferin-H EGE luminescence, 30 min; P33261;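 active = CYP2C19 inhibition above a set limit at 5 µM in the primary screen, cut at about 50% in these data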;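 note: plate controls were negative control wells for no effect and 2.5 mM tranylcypromine positive control for full effect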
# Starred values were filed as active, the others as inactive; / = no result given. Rows were chosen to be rich in hits. Some 22% of all compounds tested hit in one or more screens of this group.
SMILES,CYP2C19 activ,CYP2C9 inhib,CYP2C9 act,Measles CPE,CYP2C19 inhib
CCc1nn(C(C)C(=O)N2CCc3ccccc3C2)c(=O)c2cc3occc3n12 (configuration not stated),0.1,61*,0.4,6,94*
COc1cc(CNn2c(C)n[nH]c2=S)cc(Cl)c1OCc1ccc(F)cc1,0.9,6,0.9,5,12
CCOC(=O)N1CCC(N2C(=O)c3ccccc3C2Nc2ccc3c(c2)OCCO3)CC1 (configuration not stated),0.7,47,0.5,10,33
CC(/C=N/NC(=O)c1cccnc1)=C\c1ccco1,1,-3,1,18,-4
COc1ccc(-n2c(=O)c3ccccc3n(CC(=O)NC3CCCC3)c2=O)cc1,0.9,16,0.8,12,8
CN(C)CCNc1oc(-c2ccccc2F)nc1C#N,1,3,1,15,-1
O=S(=O)(Nc1ccc(-c2nnc(SCc3ccc(Cl)cc3)o2)cc1)c1ccccc1,/,/,/,26,/
c1ccc(N2CCN(c3nc(-c4ccccn4)nc4ccccc34)CC2)cc1,0.7,59*,0.4,17,32
O=C(CN1CCCCCC1)Nc1ccc(Br)cc1,0.1,9,0.9,3,93*
CC(C)CCNC(=O)C(c1ccco1)N(Cc1cccs1)C(=O)Cn1nnc2ccccc21 (configuration not stated),0.3,59*,0.4,1,73*
CCC1C(C#N)=C(N)OC2=C1C(=O)CC(C)(C)C2 (configuration not stated),/,/,/,0,/
CCc1cc2c3c(c(=O)oc2cc1O)CCCC3,0.4,72*,0.3,29,62*
CN(C(=S)Nc1ccccc1F)C1(c2ccccc2Cl)CCCCC1=O (configuration not stated),0.2,3,1,6,82*
CCN(CC)CCN1C(=O)c2oc3ccccc3c(=O)c2C1c1ccc(C)cc1 (configuration not stated),1,8,0.9,1,0
O=C(O)C1CCCCC1C(=O)NCCc1c[nH]c2ccccc12 (configuration not stated),0.2,33,0.7,9,75*
COc1ccc(Cc2nc3ccccc3n2CC(=O)N/N=C/c2ccc(C)cc2O)cc1OC,/,/,/,8,/
CCOC(=O)CCC(=O)O[C@H]1[C@H](O[C@@H]2[C@@H](C)[C@H](O[C@H]3C[C@@](C)(OC)[C@@H](O)[C@H](C)O3)[C@@H](C)C(=O)O[C@H](CC)[C@@](C)(O)[C@H](O)[C@@H](C)C(=O)[C@H](C)C[C@@]2(C)O)O[C@H](C)C[C@@H]1N(C)C,/,/,/,36,/
Cc1ncsc1C(=O)Nc1nc2c(s1)CC(C)CC2 (configuration not stated),0.7,32,0.7,4,32
Cc1cc(C)nc(SCNC(=O)c2ccc(F)cc2)n1,0.4,-25,1.3,8,62*
CC1CCCN(CC(O)COc2ccc(Cl)cc2)C1 (configuration not stated),0.8,11,0.9,2,20
C=CCn1c(SCC(=O)Nc2sc(C)c(C)c2C(=O)OCC)nnc1-c1sc(N)nc1C,0.4,62*,0.4,8,60*
O=C(CCCCn1c(=O)c2ccccc2n(CC(=O)Nc2cccc(F)c2)c1=O)NCc1ccco1,0.8,75*,0.3,7,20
O=C(c1noc2c1CCc1ccccc1-2)N1CCc2ccccc2C1,0.4,-74,1.7,24,60*
CCn1c(C)nc2cc(C(=O)N/N=C/c3ccc(O)cc3)ccc21,/,/,/,5,/
COc1ccc(Cl)cc1C(=O)NNC(=O)c1cccc(S(=O)(=O)N(C)C)c1,/,/,/,73*,/
SMILES,CYP2C19 activ,CYP2C9 inhib,CYP2C9 act,Measles CPE,CYP2C19 inhib
Fc1cccc2sc(N3CCCCC3)nc12,0.4,8,0.9,4,60*
Cc1ccc2c(c1)C1(C(=O)N2C)N2CC3(C)CN1CC(C)(C2)C3=O (configuration not stated),1,-10,1.1,16,-4
COC(=O)c1c(NC(=O)c2ccc(C)c(S(=O)(=O)Nc3ccccc3C)c2)sc2c1CCCC2,1,59*,0.4,11,2
COc1cc(C2C(C#N)=C(N)Oc3cc(C)n(CCc4ccccc4)c(=O)c32)cc2c1OCO2 (configuration not stated),0.8,20,0.8,6,16
Cc1ccc(Cl)cc1Nc1nc(-c2sc(NC(=O)c3cccc(Cl)c3)nc2C)cs1,0.8,55*,0.5,22,22
O=S(=O)(c1ccc(OCC(O)CN2CCN(c3ccccc3O)CC2)cc1)N1CCOCC1 (configuration not stated),0.8,54*,0.5,5,24

# Assay outcomes: PubChem, several laboratories
